Laboratory results published in PubChem BioAssay AID624312 (National Center for Advancing Translational Sciences (NCATS), 2012).
Records with an inconclusive call do not appear. Values without a mark were called inactive. Active and inactive are the calls of the source. The call rests on the fitted dose curve; in most records, active means well fitted inhibition curve with a large enough effect; inconclusive means small, poorly fitted or top-dose-only effect; inactive means no such curve, though single readings can be large or run the other way.

Target: Peptidyl-prolyl cis-trans isomerase NIMA-interacting 1 (Homo sapiens) (UniProt Q13526)
Sequence (Q13526 whole entry, looked up): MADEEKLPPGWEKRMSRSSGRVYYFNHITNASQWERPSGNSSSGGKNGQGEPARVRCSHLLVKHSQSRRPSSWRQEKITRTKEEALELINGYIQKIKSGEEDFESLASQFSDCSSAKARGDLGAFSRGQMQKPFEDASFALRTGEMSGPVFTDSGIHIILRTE
Test: qHTS Assay to Find Inhibitors of Pin1: Hit Validation using Tamra Binding
Conditions: Pin1 Tamra-peptide displacement, fluorescence polarization, 10 min; series mostly up to 57.5 µM; activity change, negative = inhibition: at the top concentration
Description: The unique chemical properties of Pro allow for the adoption of two completely distinct amide bond conformations (cis and trans). Peptidyl-prolyl cis/trans isomerases (PPIases) are evolutionary conserved enzymes that catalyze cis/trans isomerization of peptidyl-prolyl peptide bonds. Distinct from all other PPIases such as cyclophilins and FK506-binding proteins (FKBPs), Pin1 binds a subset of phos.Ser/Thr-Pro-containing proteins using its protein-targeting WW domain and isomerizes only specific phos.Ser/Thr-Pro bonds, which cannot be effectively catalyzed by other known PPIases. Pin1-catalyzed conformational regulation can control a spectrum of activities of many key regulators in diverse cellular processes such as cell growth, genotoxic and other stress responses, immune response, germ cell development, neuronal differentiation and survival. Pin1 has emerged as a novel molecular timer that modulates its multiple targets at various steps of a given cellular process to synergistically control the amplitude and duration of a cellular response or process. Importantly, Pin1 is tightly regulated by multiple levels and its deregulation has an important role in a growing number of pathological conditions, including cancer, Alzheimer's disease, aging, asthma and microbial infection, providing a potentially new therapeutic option. The goal of this screen is to find small-molecule inhibitors of Pin1 using a fluorescence polarization competition assay.In the primary screen, a HiFluor-488-labeled peptide binds to the active site of Pin1 and can be displaced by compounds. Compounds were screened as a concentration-titration series that ranged from 57 uM to 0.7 nM. To validate the hits using a different read-out, this Tamra binding assays was used against all the hits identified from the primary screen. NIH Molecular Libraries Probe Production Network [MLPCN] NIH Chemical Genomics Center [NCGC] MLPCN Grant: R03 DA031663 PI Name: Dr. Kun Ping Lu, Beth Israel Deaconess Medical Center
Briefly, 2 uL of Pin1 (all columns but column 3, which just receives buffer and serves as negative control) are dispensed into Greiner black solid bottom 1536-well assay plates. Compounds are then transferred via Kalypsys pin tool equipped with 1536-pin array (10 nl slotted pins, V&P Scientific, San Diego, CA). Following addition of compound, 2 uL of Tamra-probe in buffer (all columns) is added to initiate the binding reaction. The plates are then incubated at room temperature for 10 minutes. Finally, plates are transferred to a ViewLux high-throughput CCD imager (PerkinElmer), wherein end-point measurements of fluorescence polarization are acquired. All reagents are diluted in an assay buffer consisting of 10 mM Hepes, 10 mM NaCl, 1 mM DTT, 1% glycerol and 0.01% Tween-20.

With O=S(=O)(Nc1cc(Sc2ncn[nH]2)c(O)c2ccccc12)c1ccccc1 as the compound, how does the “activity change, negative = inhibition” value read?
The value was 0.852%.

COc1ccccc1Nc1ccc2c(O)cc(S(=O)(=O)O)cc2c1 was tested. Which Potency did it give?
Its Potency is 7.57 µM (active).

Nc1ccc2cccc(O)c2c1 was tested. Which Potency did it give?
The Potency was 26.9 µM (active).

With CC(=O)Nc1ccc(Nc2c3c4c(cccc4n(C)c2=O)C(=O)c2ccccc2-3)cc1 as the compound, how does the “activity change, negative = inhibition” value read?
Its value is -17.4%.

For CCCCCC(=O)Nc1cc(S(=O)(=O)O)cc2cc(S(=O)(=O)O)cc(O)c12, which Potency is on record?
Its Potency is 2.39 µM (active).

With Cc1ccc2nc(-c3ccc(N=Nc4cc(S(=O)(=O)O)c5ccccc5c4O)cc3)sc2c1S(=O)(=O)O as the compound, how does the “activity change, negative = inhibition” value read?
Its value is 282%.

Which Potency does the source give for O=S(=O)(O)c1ccc(O)c2cc(Nc3ccccc3)ccc12 here?
The Potency was 3.01 µM (active).

With COc1ccc(S(=O)(=O)Nc2cc(Sc3ncn[nH]3)c(O)c3ccccc23)cc1 as the compound, how does the “activity change, negative = inhibition” value read?
Its value is -5.86%.

How did the Potency turn out when O=S(=O)(O)c1cc(O)c2cc(Nc3ccccc3)ccc2c1 was run?
The Potency was 12 µM (active).
